High-throughput results from PubChem.
An excerpt weighted towards active compounds, which were near 6.5% of everything screened.
LASV entry inh: blocks Lassa virus binding to or entry into cells; Lassa virus pseudotype entry inhibition, cell reporter; Potency, µM (top dose mostly 37.9 µM), for inactives: top-dose activity change, negative = inhibition, hits mostly inhibitors; 1.2% of 300,000 active; AID 540256; calls by dose curve; tested in HEK293 cells; also: potency is read from the fitted curve at half-maximal effect; nearly all actives have a fitted effect of over 50% in size
FMDV antiviral: foot and mouth disease virus antiviral activity; AID 1159524; 1.2% of 410,000 active; Potency, µM (doses to about 57.9 µM), without a hit: at the highest dose activity change, negative = inhibition, actives largely listed as inhibitors; FMDV antiviral cell-based qHTS; calls by dose curve; tested in HEK293T cells; also: read-out not given here; potency is read from the fitted curve at half-maximal effect; nearly all actives have a fitted effect of over 45% in size
HCMV inh: inhibitors of human cytomegalovirus. HFF cells, HCMV-luciferase reporter, 72 h; hits give low values. activity change, negative = inhibition, % at 57.5 µM. 4.5% of 410,000 active; in the data active = activity change below about -60%; inconclusive = no clear call, values can overlap the other calls; inactive = above about -39%
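Two compound doses tested in HFFs infected with HCMV-luciferase, MOI 1 PFU/cell, 72 h at 37C. Lysate luminescence read with OneGlo; data normalized against buffer-only and 10uM Salinomycin inhibitor controls.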
Vaccinia Venus: vaccinia inhibition (Venus reporter). Vaccinia virus Venus reporter expression, fluorescence. Potency, µM (doses to about 36.5 µM), inactives show at the highest dose activity change, negative = inhibition, hits mostly inhibitors. 0.46% of 330,000 active. AID 720580; calls by dose curve; tested in A549 cells; also: potency is read from the fitted curve at half-maximal effect; nearly all actives have a fitted effect of over 30% in size
Vaccinia mCherry: vaccinia inhibition (mCherry reporter). Vaccinia virus mCherry reporter infection, fluorescence. Potency, µM (highest dose often 36.5 µM), for the others: top-dose activity change, negative = inhibition, usual class: inhibitors. 0.63% of 310,000 active. AID 720579; calls by dose curve; tested in A549 cells; also: potency is read from the fitted curve at half-maximal effect; nearly all actives have a fitted effect of over 35% in size
Marburg entry inh: blocks Marburg virus binding to or entry into cells; Potency, µM (doses to about 37.8 µM), inactives show at the highest dose activity change, negative = inhibition, hits mostly inhibitors; Marburg virus pseudotyped entry inhibition, cell reporter; 1.8% of 300,000 active; calls by dose curve; tested in HEK293 cells; also: potency is read from the fitted curve at half-maximal effect
An asterisk follows results filed as active; i = inactive; u = inconclusive; x = not tested or not shown; [ ] = dose if it differs, or a comment. % is scaled to controls: 0 for no effect and ±100 for the full control effect.

SMILES	LASV entry inh	FMDV antiviral	HCMV inh	Vaccinia Venus	Vaccinia mCherry	Marburg entry inh
COc1cc(=O)n2c(c1C(=O)NC(C)c1ccco1)CCN(C(=O)c1cc(C)cc(C)c1)CC2 (centres undefined)	x	28%	x	-12%	-16%	x
CC12CC(c3ccccc3O1)N(C(=O)c1ccco1)C(=S)N2c1ccccc1 (centres undefined)	u	-15%	12	x	x	16µM*
CC(=O)C[C@H](O)CC(=O)[C@H]1OC(=O)CC/C=C\Cc2ccccc21	x	-6%	-61*	-8%	i	x
CCC(=O)N1CCc2cc(OC)c(OC)cc2C1COc1ccc(OC)cc1 (centres undefined)	-30%	-11%	152	-5%	-15%	u
COc1ccc(Cl)cc1NC(=O)c1cccc(-n2cnnn2)c1	-4%	-22%	-63*	-19%	-17%	-15%
COc1ccc([C@@H]2[C@H](C(=O)N3CCCC3)CC(=O)N2C(=O)c2ccccc2)cc1	x	x	-4	x	x	x
C=C(CN(C)C)C(=O)c1ccc(OC2OC(COC(C)=O)C(OC(C)=O)C(OC(C)=O)C2OC(C)=O)cc1 (centres undefined)	u	10µM*	6	u	u	u
Cc1cc(C)c2c(c1)-c1c(ssc1=S)C(C)(C)N2C(=O)CSc1nncn1C	u	-22%	6	u	x	14µM*
N#Cc1nc(N)nc(N2CCCCC2)n1	x	x	x	-19%	i	x
COc1cc2nc(CC(O)c3nc4cc(OC)c(OC)cc4[nH]3)[nH]c2cc1OC (centres undefined)	x	x	x	-22%	-3%	x
CC1CCN(CC(O)COc2ccc(F)cc2)CC1 (centres undefined)	x	-10%	-34	-2%	24%	x
CCC(=O)c1ccc(OCc2ccc(C(=O)c3ccccc3)cc2)cc1	5µM*	u	-39	-6%	-1%	u
COc1ccc(CCN(C)CCCOc2ccc(S(=O)(=O)c3[nH]c4ccccc4c3C(C)C)cc2)cc1OC	x	-29%	x	x	x	x
CCOc1ccc(CN2CCc3nc(N4CCN(c5ccccn5)CC4)ncc3C2)cc1OC	u	13µM*	u	u	u	x
COc1cccc(C2CC(=O)Nc3c2c(=O)n(C)c2nc4ccccc4n32)c1 (centres undefined)	12%[46.1 µM]	-17%	11	7%	-1%	4%[46.1 µM]
CCCCN=C1NN=C(c2ccc3c(c2)OCCO3)CS1	7.9µM*	u	-4	-14%	-15%	u
Cc1ccccc1NS(=O)(=O)c1ccc(C(=O)NCC(C)(C)N2CCOCC2)cc1	-15%[46.1 µM]	-29%	-67*	-17%	-3%	-19%
CCOc1ccc(NC(=O)c2cc3c(C)nn(-c4ccccc4)c3s2)cc1	-2%[46.1 µM]	u	-66*	u	u	12%[46.1 µM]
CCCCCCn1c(SCC#N)nc2ccccc2c1=O	x	x	x	-5%	28%	x
CN(C(=O)COc1cc(=O)n(C)c2ccccc12)c1cccc(Cl)c1	x	-24%	-32	0%	-11%	x
CCOc1ccc(N2CC(O)(c3cccs3)[N+]3=C2CCCC3)cc1 (centres undefined)	-1%	-16%	-9	-1%	-5%	5.6µM*
COc1ccc(OC)c(/C=C/c2cc3ccccc3cn2)c1	x	x	x	-41%	u	x
NC(COCc1ccccc1)c1csc(NC(=O)Nc2cccc(C(F)(F)F)c2)n1 (centres undefined)	x	-19%	-100*	u	-24%	x
CCOC(=O)c1c(N)sc2c(OCC)c(Br)ccc12	-12%	x	-5	-30%	-22%	u
Cc1nc2ccc(Br)cn2c1NC(C)(C)C	1%	-4%	-35	x	x	1%
SMILES	LASV entry inh	FMDV antiviral	HCMV inh	Vaccinia Venus	Vaccinia mCherry	Marburg entry inh
CCCCCCCCCCCCCCCC[n+]1ccc(C)cc1	x	x	x	28µM*	u	x
CCOc1ccc(C(=O)C(CCC(CN(C)C)C(=O)c2ccc(OCC)cc2)CN(C)C)cc1 (centres undefined)	4.1µM*	16µM*	-99*	x	x	1µM*
N#Cc1ccccc1Cn1c(SCC(=O)NCc2ccccc2)nc2ccccc21	u	-18%	u	4%	-17%	x
CN(C)C(=O)[C@@H]1C[C@@H](Sc2nc3ccccc3[nH]2)CN1Cc1ccnc2ccccc12	x	11%	x	0%	-3%	x
CC(=O)N1CCc2cc(S(=O)(=O)NCCC(=O)NCCc3ccc(C)cc3)ccc21	u	u	-15	-22%	-9%	u
O=C1c2cccc3c([N+](=O)[O-])ccc(c23)C(=O)N1c1nccs1	u	35µM*	-95*	x	x	u
Cc1ccc(C(C[N+](=O)[O-])n2nc(C)cc2C)cc1 (centres undefined)	10%	u	34	-9%	-12%	u
Cc1c(C(=O)NCc2ccc(Cl)c(Cl)c2)sc(=O)n1Cc1ccc(C(=O)N(C)C)cc1	x	u	-69*	-13%	12%	x
